FBW7 activator: activators of human E3 ligase FBW7; actives 0.13% (n = 650,000); normalized activity (activation), % at 26.1 µM; Q969H0; AlphaScreen FBW7–phospho-cyclin E peptide binding, activator screen; AID 1259310; in the data active = normalized activity above about 1.9%;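 note: purified mutant Fbw7 with reduced substrate affinity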
GPR151 activ: activates the human receptor GPR151 | Q8TDV0 | PathHunter beta-arrestin GPR151 cells, luminescence | activation, % at 11.2 µM | actives 1% (n = 650,000); in the data active = activation above about 4.9%
Target sequence (Q8TDV0 whole entry, looked up): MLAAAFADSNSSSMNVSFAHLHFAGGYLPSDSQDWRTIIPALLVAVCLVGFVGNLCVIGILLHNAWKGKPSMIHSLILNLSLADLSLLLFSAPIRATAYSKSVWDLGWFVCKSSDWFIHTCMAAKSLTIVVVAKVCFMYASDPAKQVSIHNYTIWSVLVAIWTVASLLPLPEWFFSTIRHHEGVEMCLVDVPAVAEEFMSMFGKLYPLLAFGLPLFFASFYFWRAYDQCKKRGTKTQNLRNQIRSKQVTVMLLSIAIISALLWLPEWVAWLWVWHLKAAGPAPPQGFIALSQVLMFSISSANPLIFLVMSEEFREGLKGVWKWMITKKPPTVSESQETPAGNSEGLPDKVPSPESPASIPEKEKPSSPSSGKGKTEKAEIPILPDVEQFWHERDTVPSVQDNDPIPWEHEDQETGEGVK
TEAD-YAP inh: TEAD-YAP interaction inhibition. actives 1.4% (n = 640,000). AID 1259422. inhibition, % at 9.12 µM. HEK-TIYL cells, TEAD-Gal4/YAP UAS-luciferase luminescence; in the data active = inhibition above about 32%
MITF inh: blocks human microphthalmia-associated transcription factor; inhibition, % at 2.6 µM; AlphaScreen MITF homodimerization, bead proximity signal; AID 1259374; O75030; actives 0.91% (n = 650,000); in the data active = inhibition above about 50%
Each line names hits and unclear results; the compound was inactive in the other large screens. Shown are actives, neighbours in structure and some others; about 3.5% of the full set was active somewhere.

COC(=O)c1ccc(OCCN2CCOCC2)cc1	none
O=C(c1ncoc1-c1ccc(F)cc1)N1CCN(c2nc3ccccc3s2)CC1	none
COC(=O)C1C(=O)NC(SCC(=O)Nc2cc(Cl)cc(Cl)c2)=C(C#N)C1c1ccc(Cl)cc1 (stereo unspecified)	none
COc1ccccc1/C=N/NC(=O)C(=O)Nc1ccccc1OC	none
Cc1ccc2nc(-c3ccc(NC(=O)CSc4nnc(N)s4)cc3)sc2c1	TEAD-YAP inh 59
CCCCSc1nc2c(c(=O)[nH]1)C(c1ccc(N(C)C)cc1)C1=C(CCCC1=O)N2 (stereo unspecified)	none
CN1C(=O)CCC12CCN(C(=O)Cc1cc(F)ccc1F)CC2	none
COc1ccccc1Cn1c(=O)c2cccnc2n(Cc2cccc(F)c2)c1=O	none
CCn1c2c(n[n+]1[O-])C(=O)c1ccccc1C2=O	TEAD-YAP inh 101
Oc1ccc(O)c(/C=N\Nc2nnc3c(n2)[nH]c2ccccc23)c1	TEAD-YAP inh 50
CCN1CCN(CCCNC(=O)c2sc3nc(C)cc(C)c3c2-n2cccc2)CC1	none
COc1cccc(CN2CCN(C3CCCCC3)C(CCO)C2)c1 (stereo unspecified)	none
CC(C)(C)OC(=O)N1CCC(c2nc(-c3nc4ccc(-c5ccncc5)cc4[nH]3)cs2)CC1	TEAD-YAP inh 94
COc1ccc(/C=C(\C#N)c2ccccc2)c(OC)c1	TEAD-YAP inh 32
COc1ccc(-c2nc(NCCO)c3ncn(-c4ccccc4)c3n2)cn1	TEAD-YAP inh 72.8
CCN(CC)S(=O)(=O)c1ccc(C(=O)Nc2nc(-c3ccc(C(C)C)cc3)cs2)cc1	none
CCS(=O)(=O)c1ncc(Cl)c(C(=O)Nc2ccccc2Br)n1	TEAD-YAP inh 36
Nc1c(C(=O)N2CCOCC2)sc2nc3c(cc12)CCCCC3	TEAD-YAP inh 87
CN=c1scc(-c2ccccc2F)n1/N=C/c1ccccc1	TEAD-YAP inh 98.8
Cn1nc(-c2ccc(Cl)cc2)cc1NC(=O)CCl	TEAD-YAP inh 46
COC(=O)c1cc(S(=O)(=O)NC2CCCCCC2)cn1C	none
Cc1cccc(NC(=O)C2CCCN2c2nnc(N3CCCC3=O)s2)c1C (stereo unspecified)	none
CC(C)Nc1cc(N(C)C)c2noc3c2c1C(=O)c1ccccc1-3	MITF inh 51
COc1ccc(OC)c(Nc2cc(C)nc3nc(C)nn23)c1	TEAD-YAP inh 34.5
O=C(Nc1ccc(N2CCOCC2)cc1)c1cc([N+](=O)[O-])ccc1Br	TEAD-YAP inh 42.6
O=[N+]([O-])c1ccc(Oc2ccc(S(=O)(=O)Nc3ccc4c(c3)OCCO4)cc2)cc1	TEAD-YAP inh 43.4
CN(C)CCNC(=O)c1cc2c(s1)-c1ccccc1SC2	none
CSc1nsc(SC)c1NC(=O)OC1CCCC1	none
O=S(=O)(NCC1(CO)CC1)c1ccccc1Cl	none
CCCCOC(=O)c1cccc(NC(=O)COc2ccc(Br)cc2Br)c1	TEAD-YAP inh 58
CCN1CCn2c3c(c4cc(Br)ccc42)CCCC31 (stereo unspecified)	none
O=C1N=C(N2CCOCC2)S/C1=C\c1ccc(O)cc1	TEAD-YAP inh 39
CCC(=O)N1CCc2cc(S(=O)(=O)NC(C(=O)N3CCCC(C)C3)C(C)C)ccc21 (stereo unspecified)	none
NC(=O)c1ccc(-c2nc3ncnc(NC4CC4)c3[nH]2)cc1	none
O=C(O)C(=O)/C(=C\c1ccsc1)c1ccc2ccccc2n1	TEAD-YAP inh 45
CC1=NN(C(=O)c2cc(O)cc(O)c2)C(O)(C(F)(F)F)C1 (stereo unspecified)	none
CCN1CCN(c2c(Cl)cccc2NC(=O)c2cccc3ccccc23)CC1	TEAD-YAP inh 35.3
O=C(O)CN1C(=O)/C(=C\c2c(F)cccc2Cl)SC1=S	none
CCCC(=O)Oc1c(Sc2ccccc2[N+](=O)[O-])c(C)nn1C(C)(C)C	TEAD-YAP inh 34
Cc1ccccc1/C=N/Nc1ccc(S(N)(=O)=O)cc1[N+](=O)[O-]	FBW7 activator 2.0
COc1cccc(NC(=O)c2oc3ccc4c(c3c2C)C(=O)CC(C)(C)O4)c1	TEAD-YAP inh 92
Cc1ccc(-n2nc3c(c2NC(=O)c2cc([N+](=O)[O-])ccc2Cl)CSC3)c(C)c1	TEAD-YAP inh 71
c1ccc(Nc2nc(Nc3ccc(N4CCOCC4)cc3)c3[nH]cnc3n2)cc1	TEAD-YAP inh 47
NC(=O)c1ccccc1NC(=O)c1ccc(Cn2nnc3ccccc32)cc1	TEAD-YAP inh 56
CCC(C)(C)n1nnnc1C(c1ccc(O)cc1)N1CCc2ccccc2C1 (stereo unspecified)	TEAD-YAP inh 77
FC1(F)Oc2ccc(Nc3nccc(-c4cncc(N5CCOCC5)c4)n3)cc2O1	none
Cc1cc(C(=O)OCC(=O)c2ccc([N+](=O)[O-])cc2)c2ccccc2n1	none
Cc1nn(CC(=O)N2CCCCC2)c(=O)c2ccccc12	none
COc1ccccc1NC(=O)N1CCC(c2nc3ccc(C)cc3[nH]2)CC1	TEAD-YAP inh 64
CCOc1ccccc1C(=O)N/N=C/c1cccc(OC)c1O	none
c1ccc(-c2csc(CN3CCOc4ccc(CN5CCOCC5)cc4C3)n2)cc1	none
CCC(=O)Nc1nc(C)c(-c2csc(Nc3ccc(OC)cc3)n2)s1	TEAD-YAP inh 33
Cc1ccc(OCC(=O)Nc2ccccc2)c(Br)c1	TEAD-YAP inh 70.3
CCOc1ccc(N(C(C)=O)C2=C(N3CCN(C)CC3)C(=O)c3ccccc3C2=O)cc1	TEAD-YAP inh 90
COc1cc(/C=N/N=C2/C(=O)Nc3ccccc32)cc(OC)c1O	none
COc1ccc(-c2nc(NCc3nc4ccccc4[nH]3)c3ncn(C(C)C)c3n2)cc1	TEAD-YAP inh 71
O=C(O)C(=O)/C(=C\c1ccccc1)c1ccc2ccccc2n1	none
N#Cc1ccc(OCC(=O)OCc2ccc(Br)cc2)cc1	none
Cc1cc(C(=O)N/N=C/c2ccc(O)c(O)c2O)c(C)n1-c1ccccc1	none
Cn1c(=O)c2c(nc(-n3ccnc3)n2Cc2ccc(Cl)cc2Cl)n(C)c1=O	FBW7 activator 1.9
COc1ccc(CCn2c(C)c(C(C)=O)c3cc(OC(=O)c4cccc(Cl)c4)ccc32)cc1OC	none
O=C(COc1ccc(Br)cc1Cl)Nc1nccs1	TEAD-YAP inh 92
COc1cc(C2C=C(c3ccc(Cl)cc3)Nc3ncnn32)cc(OC)c1OC (stereo unspecified)	TEAD-YAP inh 64
CC(C)CC(=O)Nc1ccc2nn(-c3ccccc3)nc2c1	FBW7 activator 3.0
COc1cc(/C=C2/SC(=S)N(CCC(=O)O)C2=O)ccc1O	TEAD-YAP inh 32
Fc1ccc(-n2ncc3c(N4CCCCCC4)ncnc32)cc1	none
Cc1ccc(-c2ccc(-c3nnc(N)o3)s2)s1	FBW7 activator 2.3
CC(C)CC(=O)NCC1Cc2c(F)ccc(-c3ccncc3)c2O1 (stereo unspecified)	none
CCc1nnc(NC(=O)c2ccccc2[N+](=O)[O-])s1	none
Cc1ccc(S(=O)(=O)N(CC(=O)NC2CC2)c2cccc([N+](=O)[O-])c2)cc1	none
O=C(CNc1ccc2ccccc2c1)N/N=C/c1ccc(O)cc1O	TEAD-YAP inh 39.9
